# The whole screen tested about 650,000 compounds, of which about 5,900 (0.91%) were called active. This is one part of a sample in which actives are shown more often than they occur. A number with no mark means an inactive call. Rule as the data show it: active = inhibition above about 50%; inactive = the rest.
# Biological target: Microphthalmia-associated transcription factor (Homo sapiens) (UniProt O75030)
# Test: MITF inhibitors, primary screen, biochemical, AlphaScreen, human (AID 1259374);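 also: 0% = vehicle wells with protein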
# Details: AlphaScreen MITF homodimerization, bead proximity signal; at 2.6 µM; hits give high values
# Microphthalmia-associated transcription factor (Homo sapiens), sequence (O75030 whole entry, looked up): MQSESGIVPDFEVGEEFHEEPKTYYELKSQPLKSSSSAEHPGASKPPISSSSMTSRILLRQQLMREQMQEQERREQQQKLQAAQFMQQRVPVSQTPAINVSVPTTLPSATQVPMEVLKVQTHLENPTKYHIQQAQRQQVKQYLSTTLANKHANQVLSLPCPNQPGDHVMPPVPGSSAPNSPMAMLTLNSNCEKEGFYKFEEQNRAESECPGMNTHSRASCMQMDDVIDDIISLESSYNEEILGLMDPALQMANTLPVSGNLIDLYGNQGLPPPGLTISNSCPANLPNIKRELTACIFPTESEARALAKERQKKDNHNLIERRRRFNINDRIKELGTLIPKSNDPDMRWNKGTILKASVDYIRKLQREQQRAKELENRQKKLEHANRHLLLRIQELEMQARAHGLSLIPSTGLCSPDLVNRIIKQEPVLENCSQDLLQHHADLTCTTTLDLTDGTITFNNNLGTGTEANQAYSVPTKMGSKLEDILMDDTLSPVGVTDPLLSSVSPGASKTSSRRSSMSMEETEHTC
row,SMILES,inhibition
1,Clc1ccc(CN2CCc3nnc(C4CCCO4)n3CC2)cc1 (stereo not given),9.36%
2,Oc1c(C(Nc2ccccn2)c2cccnc2)ccc2cccnc12 (stereo not given),58.1% (active)
3,COCCN(C(=O)CN1C(=O)c2ccccc2C1=O)C1(C(=O)Nc2ccccc2)CCCC1,11.4%
4,COc1ccc(-c2nnn(CC(=O)NCc3ccc(C)cc3)n2)cc1OC,16.6%
5,Cc1n[nH]c(=O)nc1N/N=C/c1cccs1,86.2% (active)
6,Cc1ccc(Cl)c(OCCn2cnc3ccccc3c2=O)c1,10.1%
7,COCCCn1c(SCC(=O)NC2CCCCC2)nnc1-c1ccccc1,8.3%
8,COCCN1C(=O)/C(=C/c2cc(OC)c(O)c([N+](=O)[O-])c2)SC1=S,14.8%
9,O=C(c1ccccc1F)N1CCN(c2ccc(-c3cccnc3)nn2)CC1,4.6%
10,COc1cc(CN(CCN(C)C)Cc2ccccc2)cc(OC)c1,70% (active)
11,Cc1nn(-c2ccccn2)c2c1C(=O)/C(=C\Nc1cccc([N+](=O)[O-])c1)CC2,-6.22%
12,CCN(CC)S(=O)(=O)c1ccc(OCC(=O)Nc2ccc(C(C)=O)cc2)c([N+](=O)[O-])c1,-5.88%
13,Cc1cncn(CC(=O)NCCOc2ccccc2)c1=O,-1.97%
14,Cc1ccc(/C=C2\SC(=S)N(C(C)C(=O)O)C2=O)o1 (stereo not given),69.4% (active)
15,Cc1nn(C(=O)N2CCOCC2)c(C)c1Br,13.6%
16,CCC1(CC)Cc2ccccc2C(c2c(C)[nH]n(-c3ccccc3)c2=O)=N1,23.6%
17,COc1cc(NC(=O)CSc2nnc(-c3ccoc3C)n2CC(C)C)cc(OC)c1,9.5%
18,O=C(NCCc1ccc(F)cc1)c1ccc(Br)o1,-9.44%
19,COc1ccc(CN2CCN(Cc3ccccc3C(F)(F)F)CC2)cc1OC,75.6% (active)
20,O=C(N/N=C/c1ccccc1Cl)C(=O)N/N=C/c1ccccc1Cl,17.2%

row,SMILES,inhibition
1,Clc1ccc(CN2CCOCC2)c(Cl)c1,43.8%
2,CCOc1cccc(/C=N/NC(=S)NCCN2CCOCC2)c1O,63.2% (active)
3,O=C(CSc1cn(Cc2cccc(F)c2)c2ccccc12)Nc1ccccc1,-4.78%
4,O=C(Oc1ccc2sc(=O)oc2c1)c1cccc(C(F)(F)F)c1,-7.72%
5,CCN1CCN(CCOCCOc2ccccc2OCc2ccccc2)CC1,80.8% (active)
6,O=C(CSc1ccc(-c2ccccn2)nn1)Nc1ccccc1,49.6%
7,CCOc1cccc(C(=O)Nc2ccc3oc(-c4ccc(Cl)c(Cl)c4)nc3c2)c1,4.15%
8,Cc1csc(-c2cnc3ccc(NCCc4cccnc4)nn23)c1,-21.5%
9,COC(=O)c1ccccc1NS(=O)(=O)c1ccc2[nH]c(=O)ccc2c1,6.38%
10,COc1cccc(CN2CCN(Cc3ccc(SC)cc3)CC2)c1OC,41%
11,Cc1nn(C)c(C)c1NC(=O)Cn1nc2n(Cc3ccc(F)cc3)c3ccccc3n2c1=O,12.6%
12,Cc1ccccc1C(=O)Nc1ccc(S(=O)(=O)NCc2ccccc2)cc1,5.75%
13,CC(=O)c1cccc(-c2nc(C)cc(NCc3nc4ccccc4[nH]3)n2)c1,-6.7%
14,N#C/C(=C\c1ccc(-c2ccc(S(N)(=O)=O)cc2)o1)C(N)=O,3.71%
15,CN1CCc2cc(CNC(=O)CC3C(=O)NCCN3CCc3ccccc3)ccc21 (stereo not given),-15.3%
16,CC1CCC2C(=O)N(c3ccc(I)cc3)C(=O)C2C1 (stereo not given),51.1% (active)
17,COc1cccc(/C=C(\C#N)c2nc3ccc(C)cc3[nH]2)c1OC,7.46%
18,O=C(NC1CC1)C1CCC(=O)N1Cc1ccccc1Cl (stereo not given),-6.74%
19,O=C1c2ccccc2C(O)N1Cc1ccccc1Cl (stereo not given),79.6% (active)
20,O=C(CC1(c2ccccc2F)CC(=O)N(C2CCCCC2)C1=O)N1CCOCC1 (stereo not given),-8.12%

row,SMILES,inhibition
1,Cc1nc(-c2cncc(Br)c2)cc(N2CCC(O)CC2)n1,3.37%
2,Cc1ccc(CNC(=O)Cn2ncc3c2-c2ccccc2OC3)cc1,4.23%
3,Cc1ccc2c(=O)c(CN3CCN(C)CC3)c(C)[nH]c2c1C,10%
4,CCN(CC)C(=O)C1CCCN(Cc2ccccc2OC)C1 (stereo not given),16.3%
5,Cc1ccc(C(=O)Nc2cccc(C(=O)N/N=C/c3ccc(C#N)cc3)c2)cc1,2.24%
6,O=C(/C=C/c1ccc([N+](=O)[O-])cc1)NCCSC1CCCCC1,27.9%
7,CN1CCN(CCCCOc2ccc(C#N)cc2)CC1,1.14%
8,CCNc1cc(Nc2ccccc2)c2c3c(onc13)-c1ccccc1C2=O,15.1%
9,CN1CCN(S(=O)(=O)c2ccc(F)c(Cl)c2)CC1,19.5%
10,COC(=O)c1ccc(N2CCOCC2)c([N+](=O)[O-])c1,10.3%
11,COC(=O)c1sc(NC(=O)c2ccncc2)c(C#N)c1C,22.1%
12,CC(C)(C)n1nnnc1C(c1ccc(Cl)cc1)N1CCSCC1 (stereo not given),-19.9%
13,CC(=O)NC(c1cccs1)c1cc(Cl)c2cccnc2c1O (stereo not given),59.1% (active)
14,O=C(c1ccc2c(c1)OCO2)N1CCCCC1c1nc2ccccc2[nH]1 (stereo not given),10.6%
15,Cc1cccc(N2C(=O)NC(=O)/C(=C\c3ccc(I)o3)C2=O)c1C,57.8% (active)
16,O=C(CNCCC1=CCCCC1)Nc1ccc(N2CCCC2)cc1,10.5%
17,Cc1nc2c(c(=O)[nH]1)C(c1ccc(Cl)c(Cl)c1)C(C#N)=C(N)O2 (stereo not given),3.39%
18,Cc1ccccc1OCc1nnc(SCC(=O)NC(C)(C)C)n1C,11.7%
19,CCOc1cccc2c1N[C@@H](c1ccc(C(=O)O)cc1)[C@H]1CC=C[C@@H]21,65.3% (active)
20,CC(Oc1ccc(Br)cc1)C(=O)N/N=C/c1ccccc1O (stereo not given),-6.74%
